From PubChem BioAssay (NCI)
Values joined by “and” are separate entries in the source; they are usually repeats but may differ in a detail not shown here. Equal values may be shown once. Compounds without any hit were thinned out: in the full panel of roughly 83,000, 20% have a hit.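 Growth was measured after 48 h exposure to one concentration of compound in 96-well plates. Values under 10 count as active.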 Active and inactive are the calls of the source.

Experiments:
Assay in all cases: NCI-60 one-dose screen, 48 h (100 = growth as untreated, 0 = no growth, -100 = all killed)
Settings in all cases: 10 µM unless noted
SR leukemia = tested on: SR leukemia
RPMI-8226 leukemia = tested on: RPMI-8226 leukemia
OVCAR-8 ovarian = tested on: OVCAR-8 ovarian
OVCAR-5 ovarian = tested on: OVCAR-5 ovarian
OVCAR-4 ovarian = tested on: OVCAR-4 ovarian
SK-OV-3 ovarian = tested on: SK-OV-3 ovarian
IGROV1 ovarian = tested on: IGROV1 ovarian
OVCAR-3 ovarian = tested on: OVCAR-3 ovarian
HS 578T breast = tested on: HS 578T breast
NCI/ADR-RES ovarian = tested on: NCI/ADR-RES ovarian

Measured: growth

COc1cc(/C=C/C(=O)c2cnn(-c3cc(=O)[nH]c4ccc(Br)cc34)c2C)cc(OC)c1OC
active: SR leukemia -15.2% | RPMI-8226 leukemia -23.7% | OVCAR-8 ovarian 7.35% | OVCAR-5 ovarian -68% | IGROV1 ovarian -59.8% | OVCAR-3 ovarian -59.1% | NCI/ADR-RES ovarian -26.8%
inactive: OVCAR-4 ovarian 25.6% | SK-OV-3 ovarian 19.5% | HS 578T breast 54.1%

CN(C)CCCc1ccc(Nc2cnn(C)c(=O)c2Cl)cc1
inactive: SR leukemia 62.2% | RPMI-8226 leukemia 102% | OVCAR-8 ovarian 106% | OVCAR-5 ovarian 126% | OVCAR-4 ovarian 100% | SK-OV-3 ovarian 131% | IGROV1 ovarian 104% | OVCAR-3 ovarian 105% | HS 578T breast 105% | NCI/ADR-RES ovarian 109%

O=C(N/N=C/c1ccoc1)c1[nH]c2ccc(Br)cc2c1-c1ccccc1
active: SR leukemia -13.1% | RPMI-8226 leukemia 2.8% | OVCAR-8 ovarian -47.6% | OVCAR-5 ovarian -100% | OVCAR-4 ovarian -86.8% | SK-OV-3 ovarian -83.6% | IGROV1 ovarian -87.4% | OVCAR-3 ovarian -45.8% | HS 578T breast -28% | NCI/ADR-RES ovarian -72.5%

Fc1ccc(F)c(CNc2nc(SCCN3CCOCC3)nc3c2cnn3CC(Cl)c2ccc(Br)cc2)c1 (stereo not given)
active: SR leukemia 0.635% | RPMI-8226 leukemia 2.73%
inactive: OVCAR-8 ovarian 31.9% | OVCAR-5 ovarian 63% | OVCAR-4 ovarian 23.2% | SK-OV-3 ovarian 47% | IGROV1 ovarian 45.6% | OVCAR-3 ovarian 45.2% | HS 578T breast 23.4% | NCI/ADR-RES ovarian 22.8%

O=C(N/N=C/c1ccc(B(O)O)s1)c1[nH]c2ccc(Br)cc2c1-c1ccccc1
active: SR leukemia -22.6% | RPMI-8226 leukemia 0.974% | OVCAR-8 ovarian -28.3% | OVCAR-5 ovarian -97.6% | OVCAR-4 ovarian -63.6% | SK-OV-3 ovarian -86.7% | IGROV1 ovarian -74.8% | OVCAR-3 ovarian -47.1% | HS 578T breast -25.7% | NCI/ADR-RES ovarian -33.9%

C=CCSc1nnc(-c2ccc(-c3nc4ccc(Cl)cc4[nH]3)cc2)o1
inactive: SR leukemia 23.7% | RPMI-8226 leukemia 55.2% | OVCAR-8 ovarian 63.9% | OVCAR-5 ovarian 76.8% | OVCAR-4 ovarian 66.5% | SK-OV-3 ovarian 88.8% | IGROV1 ovarian 59.6% | OVCAR-3 ovarian 34% | HS 578T breast 36.2% | NCI/ADR-RES ovarian 54.3%

COc1ccc(N=Nc2c(N)nn3c(-c4ccc5c(c4)C=S=C5)ccnc23)cc1
inactive: SR leukemia 33.9% | OVCAR-8 ovarian 28.8% | OVCAR-5 ovarian 80.4% | OVCAR-4 ovarian 24.3% | SK-OV-3 ovarian 68.7% | IGROV1 ovarian 27% | OVCAR-3 ovarian 48.4% | HS 578T breast 24.7%
active: RPMI-8226 leukemia 9.87% | NCI/ADR-RES ovarian 3.61%

Nc1cccc(-n2c(COc3ccc(I)cc3)nc3ccccc32)c1
inactive: SR leukemia 64.7% and 101% | RPMI-8226 leukemia 68.9% and 104% | OVCAR-8 ovarian 93.4% and 106% | OVCAR-5 ovarian 88.6% and 105% | OVCAR-4 ovarian 66.2% and 105% | SK-OV-3 ovarian 64.7% and 102% | IGROV1 ovarian 46.8% and 107% | OVCAR-3 ovarian 87.7% and 83.2% | HS 578T breast 63.2% and 110% | NCI/ADR-RES ovarian 74.3% and 102%

COC(=O)c1cccc(Oc2ccc(NC(=O)Nc3cc(C(F)(F)F)ccc3F)cc2)c1
active: HS 578T breast 4.44%
inactive: SR leukemia 26.9% | RPMI-8226 leukemia 62.8% | OVCAR-8 ovarian 40.3% | OVCAR-5 ovarian 87.1% | OVCAR-4 ovarian 55.4% | SK-OV-3 ovarian 87.6% | IGROV1 ovarian 56.7% | OVCAR-3 ovarian 78.5% | NCI/ADR-RES ovarian 73.9%

O=C(OCCOCCO)N(c1cccc(Br)c1)c1nc(SCCN2CCOCC2)nc2c1cnn2CC(Cl)c1ccc(Br)cc1 (stereo not given)
inactive: OVCAR-8 ovarian 19.6% | OVCAR-5 ovarian 34.7% | OVCAR-4 ovarian 23.5% | SK-OV-3 ovarian 25.3% | IGROV1 ovarian 31.8% | OVCAR-3 ovarian 20% | NCI/ADR-RES ovarian 12.3%
active: SR leukemia -27.8% | RPMI-8226 leukemia -25.7% | HS 578T breast -2.13%

N/C(=N\c1nc2ccccc2s1)NC(=O)Nc1ccccc1[N+](=O)[O-]
inactive: SR leukemia 13.6% | OVCAR-5 ovarian 10.9% | OVCAR-4 ovarian 34.9% | IGROV1 ovarian 20.2% | HS 578T breast 41.5%
active: RPMI-8226 leukemia 2.19% | OVCAR-8 ovarian -18.8% | SK-OV-3 ovarian 2.97% | OVCAR-3 ovarian -7.53% | NCI/ADR-RES ovarian -11.3%

COc1ccc(-c2nc3ccc(-c4nnc(SCc5ccccc5)o4)cc3[nH]2)cc1OC
active: OVCAR-8 ovarian 6.86% | OVCAR-4 ovarian -45.4% | HS 578T breast 2.46% | NCI/ADR-RES ovarian 7.16%
inactive: SR leukemia 56.3% | RPMI-8226 leukemia 44.5% | OVCAR-5 ovarian 34.2% | SK-OV-3 ovarian 62.9% | IGROV1 ovarian 42.8% | OVCAR-3 ovarian 10.7%

COc1ccc(-c2nnc3c(/C=C/c4ccc(Br)cc4)nc4ccccc4n23)cc1
inactive: RPMI-8226 leukemia 21.2% | OVCAR-8 ovarian 46.1% | OVCAR-5 ovarian 79.7% | OVCAR-4 ovarian 52.9% | SK-OV-3 ovarian 112% | IGROV1 ovarian 47.8% | OVCAR-3 ovarian 15.1% | HS 578T breast 81.6% | NCI/ADR-RES ovarian 67.5%
active: SR leukemia -19.4%

NS(=O)(=O)c1ccc(N2N=C(c3ccc(NC(=O)Nc4ccccc4)cc3)CC2c2ccc(Br)cc2)cc1 (stereo not given)
inactive: SR leukemia 13%
active: RPMI-8226 leukemia 4.09% | OVCAR-8 ovarian -32.7% | OVCAR-5 ovarian -98.2% | OVCAR-4 ovarian -85.2% | SK-OV-3 ovarian -61.7% | IGROV1 ovarian -86.7% | OVCAR-3 ovarian -29.7% | HS 578T breast -24.5% | NCI/ADR-RES ovarian -83.4%

CN1CCN(CCS(=O)(=O)Nc2cc(-c3ccc4ncnc(Nc5ccc(F)c(Cl)c5)c4c3)cnc2Cl)CC1
inactive: RPMI-8226 leukemia 75.2% | OVCAR-8 ovarian 22.4% | OVCAR-5 ovarian 16% | OVCAR-4 ovarian 32.3% | NCI/ADR-RES ovarian 78.4%
active: SR leukemia -45.4% | SK-OV-3 ovarian 3.06% | IGROV1 ovarian -34.8% | OVCAR-3 ovarian -31.7% | HS 578T breast -23.3%

COc1ccc2[nH]c(O)c(N=Nc3nc(-c4ccccc4)cs3)c2c1
active: OVCAR-8 ovarian 6.68% | OVCAR-4 ovarian -7.14% | SK-OV-3 ovarian -17.4% | OVCAR-3 ovarian -2.28% | NCI/ADR-RES ovarian 3.46%
inactive: SR leukemia 27% | RPMI-8226 leukemia 58.6% | OVCAR-5 ovarian 53.2% | IGROV1 ovarian 36.1% | HS 578T breast 41.6%

COc1c(B(O)O)cc(F)cc1-c1nc2c(F)cc3[nH]ncc3c2c2c1CCCC2
inactive: SR leukemia 33% | OVCAR-8 ovarian 10.2% | OVCAR-5 ovarian 15.9% | OVCAR-4 ovarian 39.4% | SK-OV-3 ovarian 25.1% | IGROV1 ovarian 14.6% | OVCAR-3 ovarian 18.6% | HS 578T breast 11.4% | NCI/ADR-RES ovarian 17.4%
active: RPMI-8226 leukemia -5.25%

Cc1[nH]nc2ccc3nc(-c4cnn(CCO)c4)c4c(c3c12)CCCC4
active: SK-OV-3 ovarian 9.64% | HS 578T breast -2.52%
inactive: SR leukemia 13.8% | RPMI-8226 leukemia 33.8% | OVCAR-8 ovarian 48.7% | OVCAR-5 ovarian 90.4% | OVCAR-4 ovarian 63.1% | IGROV1 ovarian 44.5% | OVCAR-3 ovarian 90.2% | NCI/ADR-RES ovarian 73.5%

Nc1nn2c(-c3cc4cc(Br)ccc4oc3=O)ccnc2c1N=Nc1ccc(S(N)(=O)=O)cc1
inactive: SR leukemia 74.4% | RPMI-8226 leukemia 109% | OVCAR-8 ovarian 79% | OVCAR-5 ovarian 112% | OVCAR-4 ovarian 100% | SK-OV-3 ovarian 58.9% | IGROV1 ovarian 93.1% | OVCAR-3 ovarian 103% | HS 578T breast 102% | NCI/ADR-RES ovarian 103%

CC[C@]12C=CCN3CC[C@]4(C(=C(C(=O)OC)C1)Nc1cc(OC)c([C@@H]5[C@H]6O[C@H]6[C@@]6(CC)CC(C(=O)OC)=C7Nc8cc(O)ccc8[C@@]78CCN5[C@@H]68)cc14)[C@@H]32
active: SR leukemia -30.7% | RPMI-8226 leukemia -5.84% | OVCAR-5 ovarian -66.7% | IGROV1 ovarian 1.62% | OVCAR-3 ovarian -9.2% | NCI/ADR-RES ovarian 6.92%
inactive: OVCAR-8 ovarian 27.6% | OVCAR-4 ovarian 14.6% | SK-OV-3 ovarian 40.2% | HS 578T breast 23.7%

Cn1cc(-c2cc(N)n3nc(-c4c[nH]c5ccccc45)cc3n2)c2cc(Br)ccc21
inactive: SR leukemia 13.6%
active: RPMI-8226 leukemia -9.12% | OVCAR-8 ovarian -63.7% | OVCAR-5 ovarian -57.1% | OVCAR-4 ovarian -40.6% | SK-OV-3 ovarian -60% | IGROV1 ovarian -70.6% | OVCAR-3 ovarian -48% | HS 578T breast -29.9% | NCI/ADR-RES ovarian -18.4%

O=C(NNC(=O)c1ccc(OCc2nc3ccc(Cl)cc3[nH]2)cc1)Nc1ccc(Cl)c(C(F)(F)F)c1
inactive: SR leukemia 50.3% | RPMI-8226 leukemia 35.9% | OVCAR-8 ovarian 19.1% | OVCAR-5 ovarian 76.4% | OVCAR-4 ovarian 80.1% | SK-OV-3 ovarian 92.4% | IGROV1 ovarian 69.6% | OVCAR-3 ovarian 51.8% | HS 578T breast 57.2% | NCI/ADR-RES ovarian 95.4%

O=C(NN1C(=O)/C(=C/C=C/c2ccc([N+](=O)[O-])o2)SC1=S)c1ccc([N+](=O)[O-])cc1
active: SR leukemia -5.7% | RPMI-8226 leukemia -30.6% | OVCAR-8 ovarian -75.5% | OVCAR-5 ovarian -100% | OVCAR-4 ovarian -99% | SK-OV-3 ovarian -100% | IGROV1 ovarian -96.4% | OVCAR-3 ovarian -97.1% | HS 578T breast -27.3% | NCI/ADR-RES ovarian -44%

O=C(NC(=S)N1CCN(c2ncnc3c2cnn3-c2ccccc2)CC1)c1ccc(Br)cc1
inactive: SR leukemia 14.1% | RPMI-8226 leukemia 83.4% | OVCAR-8 ovarian 47.4% | OVCAR-5 ovarian 81.8% | OVCAR-4 ovarian 41.9% | SK-OV-3 ovarian 57% | IGROV1 ovarian 72.1% | OVCAR-3 ovarian 89.6% | HS 578T breast 53.8% | NCI/ADR-RES ovarian 53.9%

Oc1cncc(-c2ccc3ncnc(N4CCc5cc(F)c(Cl)cc54)c3c2)c1
active: IGROV1 ovarian 5.56%
inactive: SR leukemia 42.5% | RPMI-8226 leukemia 55.2% | OVCAR-8 ovarian 37.4% | OVCAR-5 ovarian 59.8% | OVCAR-4 ovarian 40.6% | SK-OV-3 ovarian 54.3% | OVCAR-3 ovarian 58% | HS 578T breast 18.1% | NCI/ADR-RES ovarian 61.9%

Cn1cc(-c2cc(N)n3nc(-c4c[nH]c5ccc(Cl)cc45)cc3n2)c2cc(Br)cnc21
inactive: SK-OV-3 ovarian 65.1%
active: SR leukemia -40.9% | RPMI-8226 leukemia -43.6% | OVCAR-8 ovarian -60.1% | OVCAR-5 ovarian -61.2% | OVCAR-4 ovarian -54% | IGROV1 ovarian -49.3% | OVCAR-3 ovarian -81% | HS 578T breast -16.2% | NCI/ADR-RES ovarian -54.7%
